As usually defined, the inhibition is the relative decrease from the control value, in per cent.

This assay in a line: inhibitors of HIV fusion peptide binding, primary screen, biochemical, uHTS, fluorescence dequenching (AID 1986). The following applies: cell-free peptide binding, 30 min, stronger effect = higher value.
[1] abbreviates: measured here: repeat confirmation average inhibition, at 18.6 µM.

Hit rate of the full screen: of about 290,000 compounds, about 890 (0.31%) were called active. No stated cut-off is given here; in the data, active means inhibition mostly above about 52% (no sharp cut-off); inactive means mostly below about 76%. The list comes from a sample in which actives are over-represented; it also holds similar structures and randomly drawn compounds.

As to `O=C(Cc1ccc([N+](=O)[O-])cc1)Nc1ccc2c(c1)OCO2`, the inhibition (at 20 µM) was 0.9% (inactive).

In the case of `O=C(N/N=C/c1cccc([N+](=O)[O-])c1O)C(O)(c1ccccc1)c1ccccc1`, where the note is “at 20 µM”, the inhibition was 11% (inactive). Consider `CCNc1ccc(Br)cc(C(=O)/C=C/c2ccc(Cl)cc2Cl)c1=O`, for which the inhibition reads like this: (at 20 µM) 63.3% (inactive); under setting [1], 13.7%. For the molecule `CCCn1c(=O)c2sccc2n2c(CCCC(=O)NCc3cccnc3)nnc12`, the inhibition (at 20 µM) was -1.5% (inactive). In the case of `O=C1OC(c2cccs2)=N/C1=C/c1ccc(-c2cccc(C(=O)O)c2)o1`, the inhibition was 53% (inactive) (at 20 µM) and 13.5% under setting [1]. The corresponding values for `O=C1/C(=C\c2ccco2)CCC/C1=C\c1ccco1` are 69.6% (inactive) and 3.2%.

Consider `O=C(O)c1ccc(/C=N/NC(=O)c2cc(-c3ccc4c5c(cccc35)CC4)n[nH]2)cc1`, for which the inhibition was 61.2% (inactive) (at 20 µM) and 7% under setting [1]. Turning to `CN(C)c1ccc(/C=N/N(CCC#N)C2=NS(=O)(=O)c3ccccc32)cc1`, the inhibition (at 20 µM) is 69.3% (active) and the inhibition under setting [1] came out at 64.2%. For `Cc1cccc(NC(=O)c2ccc(NCCc3ccccc3)c([N+](=O)[O-])c2)c1` the same measures were 96.9% (active) and 58.9%. On to `S=C(NCCc1ccccc1)NC1CC2CCC(C1)N2Cc1ccccc1` (stereo not drawn), for which the inhibition (at 20 µM) is -0.5% (inactive). Same read-out and setting: to `CSc1ccccc1C(=O)NCC(c1ccco1)N(C)C` (stereo not drawn) belongs -2.2% (inactive). Consider `CCC1(C)Cc2c(sc(NC(=S)NC(=O)c3ccccc3)c2C#N)CO1` (stereo not drawn), for which the inhibition (at 20 µM) was -2.1% (inactive).

For `COc1cc(/C=C(\C#N)C(=O)c2c(C)[nH]c3ccccc23)cc(OC)c1OC`, for the setting “at 20 µM”, the inhibition is -1.7% (inactive).

As to `Cn1cnnc1SCC(=O)Nc1ccc(Cl)cc1`, under “at 20 µM”, the inhibition was 1.9% (inactive). On the same count and under the same terms, to `COc1ccnc(CN(C)C(=O)C2CCC(=O)N(Cc3cccc(C(F)(F)F)c3)C2)c1` (stereo not drawn) belongs 4.4% (inactive); to `O=C(C[n+]1ccc(C(=O)NCc2ccccc2)cc1)c1ccc(Cl)cc1`, 1.3% (inactive). Turning to `c1ccc(Oc2ccc(-n3cnnn3)cc2)cc1`, the inhibition (at 20 µM) is -0.6% (inactive). The same measure, in the same setting: to `CC1C(=O)N2CCCc3cc(NS(C)(=O)=O)cc1c32` (stereo not drawn) belongs 2.3% (inactive). In the case of `O=S(=O)(c1ccccc1)N1CCN(c2nnc(-c3ccccc3)c3ccccc23)CC1`, the inhibition (at 20 µM) is 0% (inactive). As for `CCCCOC(=O)c1ccc(N=Nc2c(C)c(C#N)c(O)[nH]c2=O)cc1`, the inhibition reads like this: (at 20 µM) 77.6% (active); under setting [1], 93.8%.

Consider `O=C(CN1C(=O)/C(=C\c2ccco2)SC1=S)Nc1ccc(O)cc1C(=O)O`, for which the inhibition (at 20 µM) was 75.1% (active). For the molecule `Oc1[nH]c2ccccc2c1N=Nc1ccccc1`, where the note is “at 20 µM”, the inhibition is 146% (inactive).

Take `CCc1nnc(NC(=O)C2Cc3ccccc3C(=O)O2)s1` (stereo not drawn): the inhibition (at 20 µM) was -3.6% (inactive). `CCCCOc1ccc(Cc2n[nH]c(=S)n2N)cc1`: the inhibition (at 20 µM) is -3.5% (inactive). As for `COc1ccccc1NC(=O)c1nn(-c2ccc(F)c(F)c2)ccc1=O`, where the note is “at 20 µM”, the inhibition was -0.5% (inactive). Turning to `N#C/C(=C/c1ccc(N2CCCCC2)o1)C(=O)Nc1ccc(Cl)cc1`, the inhibition (at 20 µM) was 44.8% (inactive). As to `CC(=O)NS(=O)(=O)c1ccc(N=c2ssc3c2-c2cc(C)c(C)cc2NC3(C)C)cc1`, the inhibition by setting is: (at 20 µM) 51.7% (inactive); under setting [1], 11.3%. `O=C(O)CSc1cc(C(=O)c2ccccc2O)cn2c(=O)c3c(-c4ccccc4)csc3nc12`: under “at 20 µM”, the inhibition was 59.6% (active). Turning to `O=c1/c(=C/c2ccccn2)sc2nc3ccccc3n12`, the inhibition (at 20 µM) is -0.5% (inactive). Same read-out and setting: the value for `O=[N+]([O-])c1cc(Cl)cc(/C=N/Nc2nc3ccccc3s2)c1O` was 31.5% (inactive); that for `CN1Cc2sc(NC(=S)NC(=O)c3ccccc3)c(C#N)c2CC1(C)C` was 70.3% (active).

Turning to `O=C(NC1CC1)C1CCN(C2CCN(C(=O)c3c(F)cccc3Cl)CC2)CC1`, the inhibition (at 20 µM) is 3.8% (inactive). Consider `Cc1cccc(C)c1NC(=O)CN(C)C(=O)c1ccccc1C(=O)N(C)Cc1ccccc1`, for which, for the setting “at 20 µM”, the inhibition was -1.3% (inactive). For the molecule `O=C(CCN1C(=O)/C(=C/c2ccc(Cl)cc2)SC1=S)Nc1cccc(C(=O)O)c1`, the inhibition was 62.4% (inactive) (at 20 µM) and 2.3% under setting [1]. In the case of `COc1ccccc1-c1ccc(/C=C2\C=CC(=O)O2)o1`, the inhibition is 70.7% (active) (at 20 µM) and 59% under setting [1].

For `COc1cc(C=C(c2nc3ccccc3s2)c2nc3ccccc3s2)ccc1O`, the inhibition (at 20 µM) is 8.2% (inactive). As to `CCOC(=O)N1CCN(C(=O)C2CCN(S(=O)(=O)c3c(C)cc(C)cc3C)CC2)CC1`, where the note is “at 20 µM”, the inhibition is -1.7% (inactive). Regarding `Cc1ccc(-c2cc(-c3ccco3)c3c(N)c(C(=O)NN)oc3n2)cc1`, the inhibition was 60.5% (inactive) (at 20 µM) and 7.9% under setting [1]. For `CCN(CC)C(=O)Cn1c(=O)n(C)c2ccccc21`, the inhibition (at 20 µM) was -1.6% (inactive). Regarding `CC(C)(C)c1ccc(NC(=S)NCCc2ccccn2)cc1`, the inhibition (at 20 µM) is -0.5% (inactive). `Cc1ccc(-c2nc(C=Nc3ccccc3)c(O)o2)cc1`: the inhibition (at 20 µM) was -1.7% (inactive).

As for `O=C(CCS(=O)(=O)c1ccc2c(c1)NC(=O)CO2)NCCc1ccc(Cl)cc1`, the inhibition (at 20 µM) was 0.2% (inactive). On to `CCOC(=O)c1sc2nc3c(SCC(=O)O)cc(C(=O)c4ccccc4O)cn3c(=O)c2c1C`, for which, where the note is “at 20 µM”, the inhibition is 49.9% (inactive). Regarding `O=C(O)c1cccc(N2C(=O)/C(=C/c3ccc(SCc4ccc(Cl)cc4)o3)SC2=S)c1`, the inhibition (at 20 µM) is 63% (active). For `Cc1c(OCC(=O)OC(C)(C)C)ccc2c3c(c(=O)oc12)CCC3`, where the note is “at 20 µM”, the inhibition was 1.6% (inactive). With `O=C1OC(c2ccc(F)cc2)=C/C1=C\c1ccc([N+](=O)[O-])o1`, the inhibition (at 20 µM) was 77.6% (active). `Cc1ccc(-n2c(=O)c3ccc(C(=O)NCc4ccco4)cc3n(Cc3ccccc3C#N)c2=O)cc1`: the inhibition (at 20 µM) is -1.1% (inactive).

Take `COc1ccc(OC)c2[nH]c(=O)c(CCNC(=O)c3ccc(S(=O)(=O)N4CCCCC4)cc3)cc12`: where the note is “at 20 µM”, the inhibition is -1.4% (inactive).

For `COc1cc(/C=C(/C#N)c2nc3ccccc3[nH]2)ccc1OC(=O)c1ccco1`, the inhibition (at 20 µM) was 0.5% (inactive). Same read-out and setting: to `COC(=O)c1cccc(NC(=O)/C=C/c2ccc([N+](=O)[O-])cc2)c1` belongs 0.8% (inactive). As for `O=C(C[n+]1cccc2ccccc21)c1ccccc1`, the inhibition (at 20 µM) was 11.8% (inactive). With `Cn1cnnc1SCC(=O)N1CCc2ccccc21`, the inhibition (at 20 µM) was -0.4% (inactive). For `CCN1CCN(Cc2c(O)ccc3c2O/C(=C\C=C\c2ccccc2)C3=O)CC1`, for the setting “at 20 µM”, the inhibition was 53.7% (active). Still for that read-out and setting: the value for `O=[N+]([O-])c1ccc(N2N=C(c3ccccc3)CC2c2ccccc2O)cc1` (stereo not drawn) was 38.9% (inactive).

With `Cc1ccc(S(=O)(=O)NC(=O)c2ccc(Br)o2)c(C)c1`, the inhibition (at 20 µM) was -0.8% (inactive). Still for that read-out and setting: the value for `C=CCNC(=S)NNc1nc(N2CCCC2)nc(N2CCCC2)n1` was -0.8% (inactive). `C=Cn1cc[n+](CC(=O)c2ccc(OC)cc2)c1`: the inhibition (at 20 µM) was -0.9% (inactive).

(Values after PubChem BioAssay AID1986 (Sanford-Burnham Center for Chemical Genomics, 2009).)
